Assay [1] in a line: qHTS assay for small molecule agonists of the p53 signaling pathway (AID 651631; calls by dose curve; also: nearly all actives have a fitted effect of over 15% in size; also: potency is read from the fitted curve at half-maximal effect). A digest of the protocol:
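HCT-116 cells carrying a stable p53 response element–beta-lactamase reporter were plated, rested 5 h at 37 °C, then exposed to compound in DMSO for 16 h at 37 °C; reporter activity was read as FRET substrate fluorescence after 2 h at room temperature.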
Background: qHTS replaces the single test concentration by a dilution series.

Assay [2] can be described thus: qHTS assay for small molecules that induce genotoxicity in human embryonic kidney cells expressing luciferase-tagged ATAD5 (AID 651632). Also: nearly all actives have a fitted effect of over 15% in size. A digest of the protocol:
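Test compounds were delivered by pin tool onto HEK293T reporter cells (2,000/well) expressing ATAD5 fused to luciferase. After 16 hr at 37C, 5% CO2, Amplite was added for 30 min at room temperature and luminescence was measured.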

Assay [3] can be described thus: qHTS assay for small molecule agonists of the p53 signaling pathway - cell viability (AID 651633; calls by dose curve; also: nearly all actives have a fitted effect of over 30% in size; also: potency is read from the fitted curve at half-maximal effect). A digest of the protocol:
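p53RE-bla cells were treated with compound for 16 hours at 37 C. Cytotoxicity was then measured as CellTiter-Glo luminescence after 30 min at room temperature.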

Assay [4] in a line: qHTS assay for small molecules that induce genotoxicity in human embryonic kidney cells expressing luciferase-tagged ATAD5 - cell viability (AID 651634; calls by dose curve; also: nearly all actives have a fitted effect of over 25% in size; also: potency is read from the fitted curve at half-maximal effect). A digest of the protocol: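 Quantitative high-throughput format. HEK293T cells expressing ATAD5 fused to luciferase were plated at 2,000 cells/well and treated 15.5 hr with compound versus DMSO. Viability was determined by fluorescent live-cell protease substrate, 30 min at 37C.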

Assay [5] is described as follows: qHTS assay for small molecule disruptors of the mitochondrial membrane potential - cell viability (AID 720634; calls by dose curve;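 also: human HepG2 liver cancer cells; nearly all actives have a fitted effect of over 20% in size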). A digest of the protocol:
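Same-well counter-screen: following the MMP dye addition, CellTiter-Glo was added to 1 hr compound-treated HepG2 cells and luminescence read after 30 min at room temperature.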

The nature of assay [6]: qHTS assay to test for compound auto fluorescence at 590 nm (red) in HepG2 cells (AID 720674). A digest of the protocol:
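HepG2 cells, 2,000 per well in MEM with 10% FBS, attached overnight at 37 C, then got 23 nL compound or DMSO. After 1 hr at 37 C, 5% CO2, red fluorescence was read at 540/590 nm against Rose Bengal sodium as reference.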

Assay [7] in a line: qHTS assay to test for compound auto fluorescence at 535 nm (green) in HepG2 cells (AID 720675).
Assay [8] can be described thus: qHTS assay to test for compound auto fluorescence at 460 nm (blue) in HEK293 cells (AID 720678). Also: potency is read from the fitted curve at half-maximal effect. A digest of the protocol:
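After cell attachment (4-5 hr, 37C), compounds were pinned onto HEK293 monolayers in 10% dialyzed FBS medium. The blue channel (405/460 nm) was read following overnight culture. Equivalency was calculated against triamterene.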

Assay [9] can be described thus: qHTS assay to test for compound auto fluorescence at 590 nm (red) in HEK293 cells (AID 720679). A digest of the protocol: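 Plates of HEK293 cells (10% dialyzed FBS) are treated with 23 nL compound or DMSO vehicle after a 4-5 hr attachment period, incubated overnight at 37C, and read for red fluorescence at 540/590nm.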
The nature of assay [10]: qHTS assay to test for compound auto fluorescence at 535 nm (green) in HEK293 cells (AID 720680).
Assay [11] is described as follows: qHTS assay to test for compound auto fluorescence at 460 nm (blue) in HEK293 cell free culture (AID 720681). Also: potency is read from the fitted curve at half-maximal effect. A digest of the protocol:
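Compounds were added to cell-free DMEM with 10% FBS and fluorescence read directly. The blue channel used 405 nm excitation and 460 nm emission, with triamterene as the reference fluorophore.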

The nature of assay [12]: qHTS assay to test for compound auto fluorescence at 590 nm (red) in HEK293 cell free culture (AID 720683). A digest of the protocol:
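Cell-free wells of DMEM with 10% FBS received compound, and intrinsic fluorescence was read at excitation/emission 540/590 nm. Values expressed as equivalence to Rose Bengal sodium.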

Assay [13] in a line: qHTS assay to test for compound auto fluorescence at 590 nm (red) in HepG2 cell free culture (AID 720684). A digest of the protocol: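 Rose Bengal sodium served as the reference for red signal. Test compounds were dispensed into serum-containing MEM (10% FBS) without cells, and plates were read at 540/590 nm.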
Assay [14] can be described thus: qHTS assay to test for compound auto fluorescence at 460 nm (blue) in HepG2 cell free culture (AID 720685). Also: potency is read from the fitted curve at half-maximal effect. A digest of the protocol:
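Cell-free plates of MEM plus 10% FBS received 23 nL compound or DMSO vehicle; blue-channel (405/460 nm) intensity scored against triamterene as reference fluorophore.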

Assay [15] in a line: qHTS assay to test for compound auto fluorescence at 535 nm (green) in HepG2 cell free culture (AID 720686).
Assay [16] is described as follows: qHTS assay to test for compound auto fluorescence at 460 nm (blue) in HepG2 cells (AID 720687). Also: potency is read from the fitted curve at half-maximal effect. A digest of the protocol:
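HepG2 cells in MEM with 10% FBS, attached overnight at 37 C, were exposed to compound or DMSO for 1 hr at 37 C, 5% CO2. Blue fluorescence was read at 405/460 nm, with triamterene as reference fluorophore.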

For assay [17], the target named is Glucocorticoid receptor (Homo sapiens) (UniProt P04150). Nature of the assay: qHTS assay to identify small molecule agonists of the glucocorticoid receptor (GR) signaling pathway (AID 720691; active = well fitted activation curve with a large enough effect in the signal ratio in the repeat runs, not every such curve was filed as active; the % refers to the signal ratio). Particulars: GR-bla HeLa, beta-lactamase reporter ratio, 18 h; activation: at 62.4 µM (top of the series). A digest of the protocol: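 A HeLa cervical cancer line expressing GR and a glucocorticoid response element-driven beta-lactamase gene is treated with compounds for 18 h; LiveBLAzer B/G FRET substrate is then applied and fluorescence read.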
Sequence of Glucocorticoid receptor (Homo sapiens) (P04150 whole entry, looked up): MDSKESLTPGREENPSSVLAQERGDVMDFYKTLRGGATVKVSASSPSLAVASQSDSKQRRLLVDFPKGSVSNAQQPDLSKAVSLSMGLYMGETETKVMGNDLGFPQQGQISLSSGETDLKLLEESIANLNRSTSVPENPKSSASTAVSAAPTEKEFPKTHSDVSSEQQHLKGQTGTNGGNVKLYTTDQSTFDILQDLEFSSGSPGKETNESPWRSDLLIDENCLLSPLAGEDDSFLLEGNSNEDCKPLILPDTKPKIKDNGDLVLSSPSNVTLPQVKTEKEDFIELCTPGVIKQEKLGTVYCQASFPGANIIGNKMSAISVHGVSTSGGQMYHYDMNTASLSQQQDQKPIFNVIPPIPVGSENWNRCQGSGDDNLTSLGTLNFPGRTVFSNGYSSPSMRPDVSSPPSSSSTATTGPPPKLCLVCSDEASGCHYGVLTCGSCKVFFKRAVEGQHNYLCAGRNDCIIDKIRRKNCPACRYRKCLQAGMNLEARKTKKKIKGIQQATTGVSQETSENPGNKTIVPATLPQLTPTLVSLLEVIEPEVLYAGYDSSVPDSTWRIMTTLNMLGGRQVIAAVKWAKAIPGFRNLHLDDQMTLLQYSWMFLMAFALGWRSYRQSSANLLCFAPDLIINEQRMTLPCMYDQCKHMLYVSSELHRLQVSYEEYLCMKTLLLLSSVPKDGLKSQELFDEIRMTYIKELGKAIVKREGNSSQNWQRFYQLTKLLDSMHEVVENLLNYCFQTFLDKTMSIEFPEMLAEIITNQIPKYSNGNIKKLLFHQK

Assay [18] shares this target. Nature of the assay: qHTS assay to identify small molecule antagonists of the glucocorticoid receptor (GR) signaling pathway (AID 720692; active = well fitted inhibition curve with a large enough effect in the signal ratio in the repeat runs, not every such curve was filed as active; the % refers to the signal ratio; also: potency is read from the fitted curve at half-maximal effect). A digest of the protocol:
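GRE-bla HeLa line, dex-stimulated (5 nM final). Compound exposure 18 h, 37 C. Beta-lactamase FRET read after 2 h RT substrate.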

Assay [19] is described as follows: qHTS assay for small molecule disruptors of the mitochondrial membrane potential (AID 720635). Also: potency is read from the fitted curve at half-maximal effect. A digest of the protocol: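 HepG2 cells exposed to compound 1 hr at 37C, then Mito-MPS dye 30 min. Ratio read of aggregate (540/590 nm) versus monomer (490/535 nm) fluorescence.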
Assay [20] can be described thus: qHTS assay to test for compound auto fluorescence at 535 nm (green) in HEK293 cell free culture (AID 720682). A digest of the protocol:
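Read-out: 485/535 nm fluorescence intensity, calibrated against fluorescein. Medium only (DMEM + 10% FBS, no cells); test compound or DMSO vehicle added by pintool before plate reading.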

Values joined by “and” are separate entries in the source; they are usually repeats but may differ in a detail not shown here. Equal entries are not always repeated. Results filed as inconclusive are left out. Active and inactive are the calls of the source. Unless noted, calls follow the shape of the dose curve; as a rule, active = well fitted curve in the direction sought with a large enough effect in the repeat runs; inconclusive = weak or mixed curves; inactive = no such curve, though single readings can be large; an effect the other way counts as inactive or inconclusive.
Tags tell the direction and shape of the fitted curve or compound fluorescence and quenching.

Take `Cc1cc(-c2ccc(N=Nc3ccc4c(S(=O)(=O)O)cc(S(=O)(=O)O)c(N)c4c3O)c(C)c2)ccc1N=Nc1ccc2c(S(=O)(=O)O)cc(S(=O)(=O)O)c(N)c2c1O`: the Potency entry in assay [1], in assay [2], in [3], in assay [5], in assay [7] and in assay [8] was “inactive” in each case. The Potency result in [11], in assay [14], in assay [15], in assay [16], in assay [17] and in assay [18] was “inactive” each time. Further, the Potency in assay [4] was 13.3 µM (active). Further, the compound was called inactive in [6], in [9], in assay [10], in [12] and in assay [13].

As for `CNC(=O)OCc1cccc(COC(=O)NC)n1`, the Potency entry in assay [1], in [2], in assay [3], in assay [4], in assay [5] and in [19] was “inactive” each time. For the same compound, the Potency entry in [8], in assay [11], in assay [14], in assay [15], in [16] and in assay [17] was “inactive” in each case. In addition, the Potency entry in assay [18] is “inactive”. In addition, the call in assay [6], in assay [9], in assay [10], in assay [12] and in assay [13] was inactive.

On to `COc1cc(NS(C)(=O)=O)ccc1Nc1c2ccccc2nc2ccccc12`, for which the Potency was 1.68 µM (active) in [1]; 18.8 µM (active) in assay [3]; 8.8 µM (active) in assay [19]; 11.2 µM [fluorescent] (active) in assay [8]; 12.6 µM (active) in assay [11]; 12.6 µM [fluorescent] (active) in assay [14]. Moreover, the Potency in assay [16] was 12.6 µM [fluorescent] (active). In addition, the Potency result in assay [5], in assay [7] and in [15] was “inactive” each time. Also, the compound was called inactive in [6], in [9], in assay [10], in assay [20], in [12] and in [13].

In the case of `COC(=O)C[C@](O)(CCCC(C)(C)O)C(=O)O[C@@H]1C(OC)=CC23CCCN2CCc2cc4c(cc2[C@H]13)OCO4` (stereo partly specified), the Potency was 0.0335 µM (active) in [1]; 26.6 nM (active) and 23.7 nM (active) in assay [4]; 0.169 µM (active) in assay [18]. Further, the Potency entry in assay [2], in [3], in assay [5], in assay [7], in [8] and in assay [11] was “inactive” throughout. For the same compound, the Potency result in assay [14], in [15] and in assay [16] was “inactive” in each case. Besides, the result in [6], in [9], in [10], in assay [20] and in [12] was inactive.

`CCN(CC)CCn1c(=O)c(Cc2ccc(OC)cc2)nc2ccccc21`: the Potency result in assay [2], in [3], in [4], in assay [5], in assay [19] and in assay [7] was “inactive” each time. In addition, the Potency result in assay [8], in assay [11], in assay [14], in assay [15], in [16] and in assay [17] was “inactive” in each case. Further, the Potency result in [18] was “inactive”. The result in [6], in assay [9], in assay [10], in assay [20], in assay [12] and in assay [13] was inactive.

On to `CCCn1c(=O)[nH]c(=O)c2[nH]cnc21`, for which the Potency result in assay [2], in [3], in assay [4], in assay [5], in assay [19] and in [7] was “inactive” each time. The Potency entry in [8], in [11], in assay [14], in assay [15] and in assay [16] was “inactive” in each case. Further, the compound was called inactive in assay [6], in assay [9], in [10], in [20], in assay [12] and in [13].

With `CC[C@@]1([C@@H]2O[C@@H]([C@H]3O[C@@](O)(CO)[C@H](C)C[C@@H]3C)C[C@@H]2C)CC[C@H]([C@]2(C)CC[C@]3(C[C@H](O)[C@@H](C)[C@@H]([C@@H](C)[C@@H](OC)[C@H](C)C(=O)O)O3)O2)O1` (stereo in doubt), the Potency result in [2], in assay [3], in assay [5], in assay [7], in [8] and in assay [11] was “inactive” in each case. The Potency result in assay [14], in [15] and in assay [16] was “inactive” each time. The Potency in assay [4] is 0.596 µM (active). The compound was classed as inactive in assay [6], in assay [9], in assay [10], in assay [20], in assay [12] and in assay [13].

These data come from PubChem BioAssay (Tox21).
